Experimental findings from PubChem BioAssay (Tox21) are described below.

“And” between values parts separate entries of the source, which are not always exact repeats. Equal values may be shown once. Inconclusive results are not listed. A call without a number means that no potency is given here. A structure can be active in one record and inactive in another. The source made the active and inactive calls. Calls come from the whole dose curve.
Potency is the fitted concentration of half-maximal effect.

Chain of 5-hydroxytryptamine receptor 2A (Homo sapiens) (P28223 whole entry, looked up): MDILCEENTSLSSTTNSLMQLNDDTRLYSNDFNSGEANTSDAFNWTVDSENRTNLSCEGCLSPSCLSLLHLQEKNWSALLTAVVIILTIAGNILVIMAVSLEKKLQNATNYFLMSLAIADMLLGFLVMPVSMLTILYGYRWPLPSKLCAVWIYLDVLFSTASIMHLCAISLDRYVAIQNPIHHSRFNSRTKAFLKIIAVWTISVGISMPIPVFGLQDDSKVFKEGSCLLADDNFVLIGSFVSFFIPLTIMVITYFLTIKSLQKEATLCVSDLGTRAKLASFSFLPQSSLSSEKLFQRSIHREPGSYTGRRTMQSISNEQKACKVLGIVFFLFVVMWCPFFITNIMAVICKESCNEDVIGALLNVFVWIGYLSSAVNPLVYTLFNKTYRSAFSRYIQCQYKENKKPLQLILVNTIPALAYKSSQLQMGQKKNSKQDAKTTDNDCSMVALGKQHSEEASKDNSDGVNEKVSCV

The target in this test is 5-hydroxytryptamine receptor 2A (Homo sapiens) (UniProt P28223). In words: 5-hydroxytryptamine receptor 2A (HTR2A) small molecule antagonists, cell-based qHTS assay (AID 1963586). Note: nearly all actives have a fitted effect of over 45% in size. The note with it: HTR2A-CHO cells, DOI-induced calcium flux, fluorescence; series mostly up to 61.5 µM; activity, negative = inhibition: at the top concentration. The text has this:
National Center for Advancing Translational Sciences [NCATS]
Division of Preclinical Innovation [DPI]
U.S. Environmental Protection Agency [EPA]
National Institutes of Environmental Health Sciences [NIEHS]
National Toxicology Program [NTP]
U.S. Food and Drug Administration [FDA]
The HTR2A receptor is a subtype of the 5-HT2 receptor that belongs to the serotonin receptor family and is a G protein-coupled receptor (GPCR). The HTR2A-CHO cell line stably expressing human 5-hydroxytryptamine receptor 2A (HTR2A) can be used for screening antagonists of interactions between 5-HT2 and its ligands. The HTR2A-CHO calcium flux assay is a homogeneous fluorescence-based assay for detecting the intracellular calcium level using FDSS kinetic plate reader system.
Tox21 Assay Protocol Summary:
HTR2A-CHO cells were dispensed at 2000 cells/3uL/well in 1536-well black-clear bottom plates using a Multidrop Dispenser. After the assay plates were incubated at a 37 C/5% CO2 incubator for 18 h, 3 uL of Dye Loading Buffer was transferred to the assay plate by a Flying Reagent Dispenser. The assay plates were incubated at 37 C for 1h. For antagonist mode, 23 nL of compounds dissolved in DMSO, positive controls or DMSO only was transferred to the assay plate by a pin tool. After 5 min incubation at room temperature, 1.5 uL of 4-Iodo-2,5-dimethoxy-alpha-methylbenzeneethanamine hydrochloride (DOI) at 4nM was added to each well. The fluorescence intensity in the plates was measured using FDSS 7000EX kinetic plate reader for 3 min at 1 sec intervals.
Background: In qHTS, concentration-response curves come from the screen itself.
Consider `OCc1ccc(Cl)cc1Cl`, for which the “activity, negative = inhibition” value is 32.3% [at 28.5 µM] (inactive).
`CC(=O)Nc1ccc(CC(=O)O)cc1`: the Potency entry is “inactive and 410 nM (active)”.
The same measure, in the same setting: as for `Brc1nc2ccccc2s1`, the entry is “inactive”.
The same measure, in the same setting: the result for `CCCCC(CC)COC(=O)C(C#N)=C(c1ccccc1)c1ccccc1` (stereo not given) reads “inactive”.
Still for that read-out and setting: as for `CN1C(=O)CC[C@H]1c1cccnc1`, the entry is “inactive”; as for `CCC(C)OC(=O)c1ccc(O)cc1` (stereo not given), “inactive”.
Consider `CCCCCCCCCCCC(=O)OC`, for which the Potency entry was “inactive”.
On the same count and under the same terms, the result for `NC=O` reads “inactive”; that for `CC(=O)CCc1ccccc1`, “inactive”.
On the same count and under the same terms, as for `CC1CCC2CC1C2(C)C` (stereo not given), the entry is “inactive”; as for `c1ccc2[nH]ccc2c1`, “inactive”.
Consider `CCCCCCCCCCCCCO`, for which the “activity, negative = inhibition” value is 8.83% (inactive).
`O=c1oc(=O)c2cc3c(=O)oc(=O)c3cc12`: the Potency result is “inactive”.
As to `Cc1cc(=O)[nH]c(C(C)C)n1`, the “activity, negative = inhibition” value was -3.28% (inactive).
`CC(C)CCCCCCCOC(=O)CCCCC(=O)OCCCCCCCC(C)C`: the Potency entry was “inactive”.
Still for that read-out and setting: as for `O=C(O)/C=C\C(=O)O`, the figure is 27.5 µM (active) and 3.75 µM (active) and inactive.
Still for that read-out and setting: the result for `CCC(C)(O)CCCC(C)C` (stereo not given) reads “inactive”.
The same measure, in the same setting: as for `O=C1OC2(c3ccccc31)c1cc(I)c(O)c(I)c1Oc1c2cc(I)c(O)c1I`, the entry is “inactive”.
Take `C=C[Si](OCCOC)(OCCOC)OCCOC`: the Potency entry was “inactive”.
Same read-out and setting: the result for `CC(=O)CC(=O)N(C)C` reads “inactive”.
In the case of `Cc1ccc2c(n1)Oc1ccc(C(C)C(=O)OCC(=O)N(C)C)cc1C2` (stereo not given), the “activity, negative = inhibition” value is -18.1% [at 28.5 µM] (inactive).
Turning to `C=CCCCCCCCCC(=O)O`, the Potency result was “inactive”.
Still for that read-out and setting: as for `CCNc1ccccc1`, the entry is “inactive”; as for `CCCCCCC(C)(C)S`, “inactive”.
Still for that read-out and setting: as for `CCCCCCCCCCCO`, the entry is “inactive”; as for `O=C(OCCOCCOC(=O)c1ccccc1)c1ccccc1`, “inactive and 7.5 nM (active)”.
`CC(=O)OCc1ccc2c(c1)OCO2`: the Potency result is “inactive”.
Still for that read-out and setting: the result for `CCCCC(CC)COC(=O)c1ccc(C(=O)OCC(CC)CCCC)cc1` (stereo not given) reads “inactive”; that for `CN(C)CCCN`, “inactive”.
Regarding `CCCCC(CC)CO` (stereo not given), the “activity, negative = inhibition” value was 16.9% (inactive).
For the compound `Cc1cccc(O)c1C`, the Potency result is “inactive”.
As for `CCCCOC(=O)COc1ccc(Cl)cc1Cl`, the “activity, negative = inhibition” value is -48.7% (inactive).
On to `Cc1ccc(Cl)cc1`, for which the Potency entry is “inactive”.
Still for that read-out and setting: as for `CCCCCCCCCCO`, the entry is “inactive”; as for `CCCCCC1=CCCC1=O`, “inactive”; as for `C=C(C)CC(C)(C)C`, “inactive”.
Turning to `NC(=O)OCC(COC(N)=O)c1ccccc1`, the “activity, negative = inhibition” value is 9.67% (inactive).
Consider `COCCOC(=O)c1ccccc1C(=O)OCCOC`, for which the Potency result was “inactive”.
On the same count and under the same terms, the result for `C=CCOC(=O)CC(C)C` reads “inactive”.
The same measure, in the same setting: as for `C=C(C)C(=O)OCC(C)C`, the entry is “inactive”.
